Measurements reported in paper PMC7862700, “An all-to-all approach to the identification of sequence-specific readers for epigenetic DNA modifications on cytosine”.

Key:
Assay in all cases: DAPPL (digital affinity profiling via proximity ligation, sequencing); 10 mM Tris-HCl pH 7.5, 50 mM NaCl, 1 mM DTT, 4% glycerol, room temperature, 30 min; GST-TFs on glutathione beads, 16-mer random dsDNA library, 0.1% formaldehyde crosslink after washing; high values mean tight binding
FLI1 = target: T1, FLI1 (Homo sapiens, UniProt Q01543 1-452); conditions: protein: recombinant; tags: N-terminal GST; dsDNA, one strand shown
T1 sequence: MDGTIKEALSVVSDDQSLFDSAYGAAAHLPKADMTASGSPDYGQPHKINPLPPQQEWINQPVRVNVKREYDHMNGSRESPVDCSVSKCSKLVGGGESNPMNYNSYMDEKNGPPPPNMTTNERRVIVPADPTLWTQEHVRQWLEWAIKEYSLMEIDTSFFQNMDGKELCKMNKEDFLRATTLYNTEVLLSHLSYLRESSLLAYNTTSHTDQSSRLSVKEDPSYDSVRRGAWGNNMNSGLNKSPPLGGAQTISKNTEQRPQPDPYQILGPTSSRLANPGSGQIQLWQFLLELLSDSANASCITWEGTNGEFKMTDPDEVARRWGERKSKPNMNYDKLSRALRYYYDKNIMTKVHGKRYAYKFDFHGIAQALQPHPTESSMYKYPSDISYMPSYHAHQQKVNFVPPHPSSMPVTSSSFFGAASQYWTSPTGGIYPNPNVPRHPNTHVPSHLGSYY
Procedure, shortened: (§1)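 Each value of binding signal is a hexamer's read frequency for a factor divided by the same hexamer's frequency in the tag-only sample. Barcoded, bead-captured GST fusions of human transcription factors made in yeast were pooled with that sample and incubated with 200 nmole of a random double-stranded 16-mer DNA library in Tris/NaCl/DTT/glycerol buffer at room temperature for 30 min. Washing, 0.1% formaldehyde crosslinking, proximity ligation, PCR and Illumina NextSeq500 sequencing followed.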

ELK1 = target: T2, ELK1 (Homo sapiens, UniProt P19419 1-428); conditions: protein: recombinant; tags: N-terminal GST; dsDNA, one strand shown
T2 sequence: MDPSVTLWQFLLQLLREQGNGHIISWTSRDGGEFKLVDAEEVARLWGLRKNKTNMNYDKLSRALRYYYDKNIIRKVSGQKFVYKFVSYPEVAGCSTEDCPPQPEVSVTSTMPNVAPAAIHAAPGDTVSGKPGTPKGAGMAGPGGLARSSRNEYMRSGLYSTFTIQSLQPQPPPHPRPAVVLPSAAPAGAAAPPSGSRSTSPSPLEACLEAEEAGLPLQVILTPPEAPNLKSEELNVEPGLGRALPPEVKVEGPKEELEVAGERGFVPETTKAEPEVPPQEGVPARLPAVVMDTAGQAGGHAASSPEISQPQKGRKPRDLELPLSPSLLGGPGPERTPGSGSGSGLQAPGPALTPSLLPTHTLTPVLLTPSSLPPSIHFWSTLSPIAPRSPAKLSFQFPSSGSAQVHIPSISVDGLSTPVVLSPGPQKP
Procedure, shortened: as §1

ELF1 = ELF1 (Homo sapiens, UniProt P32519 1-619); conditions: protein: recombinant; tags: N-terminal GST; dsDNA, one strand shown
Sequence of ELF1 (P32519 whole entry): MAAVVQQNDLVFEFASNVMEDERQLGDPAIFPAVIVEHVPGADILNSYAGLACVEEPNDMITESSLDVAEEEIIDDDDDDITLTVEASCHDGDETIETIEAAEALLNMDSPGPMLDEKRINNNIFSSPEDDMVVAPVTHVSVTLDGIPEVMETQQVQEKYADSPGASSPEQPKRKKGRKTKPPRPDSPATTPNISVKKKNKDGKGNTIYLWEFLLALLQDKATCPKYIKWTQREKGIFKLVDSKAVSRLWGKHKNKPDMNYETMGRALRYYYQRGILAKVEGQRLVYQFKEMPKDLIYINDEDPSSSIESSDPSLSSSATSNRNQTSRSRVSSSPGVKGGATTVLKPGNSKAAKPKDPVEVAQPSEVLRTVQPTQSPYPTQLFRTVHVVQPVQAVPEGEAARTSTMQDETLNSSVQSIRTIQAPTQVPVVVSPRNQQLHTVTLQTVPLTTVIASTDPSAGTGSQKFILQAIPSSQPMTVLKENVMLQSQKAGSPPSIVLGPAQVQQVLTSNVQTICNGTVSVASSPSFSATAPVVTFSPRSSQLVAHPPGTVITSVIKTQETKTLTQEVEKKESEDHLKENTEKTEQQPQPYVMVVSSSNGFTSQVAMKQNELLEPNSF
Procedure, shortened: as §1

SPI1 = SPI1 (Homo sapiens, UniProt P17947 1-270); conditions: protein: recombinant; tags: N-terminal GST; dsDNA, one strand shown
Procedure, shortened: as §1

SPIB = SPIB (Homo sapiens, UniProt Q01892 1-262); conditions: protein: recombinant; tags: N-terminal GST; dsDNA, one strand shown
Sequence of SPIB (Q01892 whole entry): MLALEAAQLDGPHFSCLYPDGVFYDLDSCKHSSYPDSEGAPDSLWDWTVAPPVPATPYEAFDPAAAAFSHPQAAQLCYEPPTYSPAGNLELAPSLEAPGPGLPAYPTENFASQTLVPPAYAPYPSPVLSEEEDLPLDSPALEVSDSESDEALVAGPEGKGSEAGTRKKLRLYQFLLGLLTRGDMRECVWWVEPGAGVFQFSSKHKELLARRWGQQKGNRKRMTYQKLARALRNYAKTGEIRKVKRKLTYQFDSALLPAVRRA
Procedure, shortened: as §1

ELK3 = target: T3, ELK3 (Homo sapiens, UniProt P41970 1-407); conditions: protein: recombinant; tags: N-terminal GST; dsDNA, one strand shown
T3 sequence: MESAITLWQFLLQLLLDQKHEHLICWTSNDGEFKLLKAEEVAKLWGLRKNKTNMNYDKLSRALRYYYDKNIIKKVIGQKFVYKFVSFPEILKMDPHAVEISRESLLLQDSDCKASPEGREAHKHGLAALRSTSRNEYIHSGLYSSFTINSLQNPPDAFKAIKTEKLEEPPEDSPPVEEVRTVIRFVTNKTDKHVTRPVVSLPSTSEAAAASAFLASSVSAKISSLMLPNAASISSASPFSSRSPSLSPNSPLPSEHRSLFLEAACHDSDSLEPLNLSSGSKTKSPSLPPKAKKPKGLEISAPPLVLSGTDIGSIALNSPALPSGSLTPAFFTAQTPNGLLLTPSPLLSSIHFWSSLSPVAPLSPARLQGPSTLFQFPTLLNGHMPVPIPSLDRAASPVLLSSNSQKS
Procedure, shortened: as §1

FEV = target: T4, FEV (Homo sapiens, UniProt Q99581 1-238); conditions: protein: recombinant; tags: N-terminal GST; dsDNA, one strand shown
T4 sequence: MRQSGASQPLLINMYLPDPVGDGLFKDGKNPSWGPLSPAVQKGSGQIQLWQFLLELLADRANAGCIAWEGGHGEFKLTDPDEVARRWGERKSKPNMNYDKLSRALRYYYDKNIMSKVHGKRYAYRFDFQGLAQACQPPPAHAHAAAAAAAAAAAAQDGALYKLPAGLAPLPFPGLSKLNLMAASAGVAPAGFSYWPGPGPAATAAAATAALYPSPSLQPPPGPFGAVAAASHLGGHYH
Procedure, shortened: as §1

ETV5 = ETV5 (Homo sapiens, UniProt P41161 1-510); conditions: protein: recombinant; tags: N-terminal GST; dsDNA, one strand shown
Sequence of ETV5 (P41161 whole entry): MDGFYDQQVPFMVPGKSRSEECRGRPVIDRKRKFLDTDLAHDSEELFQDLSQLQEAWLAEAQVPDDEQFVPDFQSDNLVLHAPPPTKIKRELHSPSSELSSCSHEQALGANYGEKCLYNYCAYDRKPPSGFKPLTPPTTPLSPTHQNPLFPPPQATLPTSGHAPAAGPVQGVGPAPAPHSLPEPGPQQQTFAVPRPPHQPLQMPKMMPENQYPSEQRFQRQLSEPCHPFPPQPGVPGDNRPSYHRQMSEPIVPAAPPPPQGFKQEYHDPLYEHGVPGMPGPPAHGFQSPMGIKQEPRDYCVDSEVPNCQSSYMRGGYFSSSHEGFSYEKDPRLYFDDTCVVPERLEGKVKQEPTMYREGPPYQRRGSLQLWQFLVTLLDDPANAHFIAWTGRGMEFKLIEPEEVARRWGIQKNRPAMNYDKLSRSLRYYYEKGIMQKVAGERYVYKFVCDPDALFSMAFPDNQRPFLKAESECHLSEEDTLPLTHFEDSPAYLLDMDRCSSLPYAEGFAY
Procedure, shortened: as §1

HSF1 = HSF1 (Homo sapiens, UniProt Q00613 1-529); conditions: protein: recombinant; tags: N-terminal GST; chain copies: 3; dsDNA, one strand shown
Sequence of HSF1 (Q00613 whole entry): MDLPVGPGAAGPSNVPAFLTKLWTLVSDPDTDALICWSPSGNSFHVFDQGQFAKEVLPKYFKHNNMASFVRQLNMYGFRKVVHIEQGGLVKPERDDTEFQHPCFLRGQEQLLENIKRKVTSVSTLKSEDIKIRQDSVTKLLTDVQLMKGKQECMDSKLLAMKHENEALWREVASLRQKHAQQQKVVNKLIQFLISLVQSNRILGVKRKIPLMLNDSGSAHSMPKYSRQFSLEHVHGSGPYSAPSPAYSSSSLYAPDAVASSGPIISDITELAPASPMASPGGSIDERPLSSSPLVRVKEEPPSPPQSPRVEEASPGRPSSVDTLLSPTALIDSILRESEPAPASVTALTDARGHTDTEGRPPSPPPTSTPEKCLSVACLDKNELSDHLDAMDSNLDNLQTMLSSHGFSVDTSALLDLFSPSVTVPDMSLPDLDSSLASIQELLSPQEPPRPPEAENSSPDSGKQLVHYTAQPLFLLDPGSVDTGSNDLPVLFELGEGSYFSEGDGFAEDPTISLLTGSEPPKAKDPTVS
Procedure, shortened: as §1

SPIC = target: T5, SPIC (Homo sapiens, UniProt Q8N5J4 1-248); conditions: protein: recombinant; tags: N-terminal GST; dsDNA, one strand shown
T5 sequence: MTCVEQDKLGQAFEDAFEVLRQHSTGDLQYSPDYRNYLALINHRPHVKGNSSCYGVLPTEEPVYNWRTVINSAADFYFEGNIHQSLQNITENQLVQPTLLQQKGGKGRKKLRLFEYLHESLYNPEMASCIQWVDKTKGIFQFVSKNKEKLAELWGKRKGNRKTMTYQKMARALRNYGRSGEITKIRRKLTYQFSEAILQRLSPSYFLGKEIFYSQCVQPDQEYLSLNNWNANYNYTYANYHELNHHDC
Procedure, shortened: as §1

ELF4 = ELF4 (Homo sapiens, UniProt Q99607 1-663); conditions: protein: recombinant; tags: N-terminal GST; dsDNA, one strand shown
Sequence of ELF4 (Q99607 whole entry): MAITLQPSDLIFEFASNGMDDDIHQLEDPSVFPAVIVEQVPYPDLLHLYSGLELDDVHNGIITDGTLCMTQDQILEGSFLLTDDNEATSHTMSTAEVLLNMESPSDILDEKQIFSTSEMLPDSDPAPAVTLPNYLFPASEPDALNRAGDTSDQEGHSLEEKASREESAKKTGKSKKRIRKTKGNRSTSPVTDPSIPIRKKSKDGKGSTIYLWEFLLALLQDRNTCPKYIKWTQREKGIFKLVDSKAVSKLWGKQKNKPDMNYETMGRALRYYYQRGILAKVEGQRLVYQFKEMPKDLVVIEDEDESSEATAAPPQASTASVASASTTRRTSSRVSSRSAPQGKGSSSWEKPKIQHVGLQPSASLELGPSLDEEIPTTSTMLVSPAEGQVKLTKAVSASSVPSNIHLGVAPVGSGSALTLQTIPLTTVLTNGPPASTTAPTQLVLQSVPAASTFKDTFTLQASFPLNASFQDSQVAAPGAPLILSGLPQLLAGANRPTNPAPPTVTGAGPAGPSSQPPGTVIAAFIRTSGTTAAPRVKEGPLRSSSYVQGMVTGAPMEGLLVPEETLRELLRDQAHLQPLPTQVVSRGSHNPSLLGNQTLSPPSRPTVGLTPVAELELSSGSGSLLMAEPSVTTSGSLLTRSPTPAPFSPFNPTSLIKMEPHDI
Procedure, shortened: as §1

ELK4 = target: T6, ELK4 (Homo sapiens, UniProt P28324-2 1-405); conditions: protein: recombinant; tags: N-terminal GST; dsDNA, one strand shown
T6 sequence: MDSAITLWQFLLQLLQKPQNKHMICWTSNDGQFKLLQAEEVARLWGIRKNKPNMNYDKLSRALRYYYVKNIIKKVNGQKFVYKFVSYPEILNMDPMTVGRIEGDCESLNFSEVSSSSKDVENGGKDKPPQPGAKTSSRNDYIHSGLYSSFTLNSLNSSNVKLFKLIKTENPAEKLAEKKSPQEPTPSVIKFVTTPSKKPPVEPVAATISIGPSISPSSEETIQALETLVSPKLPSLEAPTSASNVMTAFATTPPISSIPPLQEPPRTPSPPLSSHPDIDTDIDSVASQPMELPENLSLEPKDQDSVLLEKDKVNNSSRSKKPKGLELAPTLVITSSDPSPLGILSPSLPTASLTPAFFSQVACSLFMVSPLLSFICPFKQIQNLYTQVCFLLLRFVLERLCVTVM
Procedure, shortened: as §1

ETV2 = target: T7, ETV2 (Homo sapiens, UniProt O00321 1-342); conditions: protein: recombinant; tags: N-terminal GST; dsDNA, one strand shown
T7 sequence: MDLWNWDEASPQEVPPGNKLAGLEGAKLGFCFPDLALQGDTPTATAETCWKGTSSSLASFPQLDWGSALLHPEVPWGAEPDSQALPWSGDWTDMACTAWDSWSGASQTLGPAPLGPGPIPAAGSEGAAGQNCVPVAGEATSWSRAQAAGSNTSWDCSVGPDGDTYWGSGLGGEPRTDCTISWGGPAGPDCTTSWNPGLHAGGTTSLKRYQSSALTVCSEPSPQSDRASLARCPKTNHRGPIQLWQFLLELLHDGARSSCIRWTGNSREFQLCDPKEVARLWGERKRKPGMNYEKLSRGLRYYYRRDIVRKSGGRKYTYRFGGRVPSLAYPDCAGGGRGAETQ
Procedure, shortened: as §1

ELF3 = target: T8, ELF3 (Homo sapiens, UniProt P78545 1-371); conditions: protein: recombinant; tags: N-terminal GST; dsDNA, one strand shown
T8 sequence: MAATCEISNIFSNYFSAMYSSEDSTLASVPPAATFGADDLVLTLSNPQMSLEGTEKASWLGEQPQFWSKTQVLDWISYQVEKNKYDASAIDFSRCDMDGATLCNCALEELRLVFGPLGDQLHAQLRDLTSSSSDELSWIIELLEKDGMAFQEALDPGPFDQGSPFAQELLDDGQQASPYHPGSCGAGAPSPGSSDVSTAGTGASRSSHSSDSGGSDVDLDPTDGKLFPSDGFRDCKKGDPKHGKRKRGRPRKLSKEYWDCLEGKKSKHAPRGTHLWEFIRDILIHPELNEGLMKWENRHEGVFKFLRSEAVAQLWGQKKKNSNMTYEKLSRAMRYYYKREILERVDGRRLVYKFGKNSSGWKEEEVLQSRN
Procedure, shortened: as §1

CRX = CRX (Homo sapiens, UniProt O43186 1-299); conditions: protein: recombinant; tags: N-terminal GST; dsDNA, one strand shown
Sequence of CRX (O43186 whole entry): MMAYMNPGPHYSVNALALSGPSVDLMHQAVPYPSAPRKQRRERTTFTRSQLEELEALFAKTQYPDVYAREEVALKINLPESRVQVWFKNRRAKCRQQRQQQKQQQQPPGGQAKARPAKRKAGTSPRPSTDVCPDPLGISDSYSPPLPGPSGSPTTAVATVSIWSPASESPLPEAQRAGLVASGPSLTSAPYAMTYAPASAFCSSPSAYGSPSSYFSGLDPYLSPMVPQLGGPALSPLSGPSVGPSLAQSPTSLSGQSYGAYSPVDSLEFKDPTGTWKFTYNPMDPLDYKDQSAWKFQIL
Procedure, shortened: as §1

ETV1 = ETV1 (Homo sapiens, UniProt P50549 1-477); conditions: protein: recombinant; tags: N-terminal GST; dsDNA, one strand shown
Sequence of ETV1 (P50549 whole entry): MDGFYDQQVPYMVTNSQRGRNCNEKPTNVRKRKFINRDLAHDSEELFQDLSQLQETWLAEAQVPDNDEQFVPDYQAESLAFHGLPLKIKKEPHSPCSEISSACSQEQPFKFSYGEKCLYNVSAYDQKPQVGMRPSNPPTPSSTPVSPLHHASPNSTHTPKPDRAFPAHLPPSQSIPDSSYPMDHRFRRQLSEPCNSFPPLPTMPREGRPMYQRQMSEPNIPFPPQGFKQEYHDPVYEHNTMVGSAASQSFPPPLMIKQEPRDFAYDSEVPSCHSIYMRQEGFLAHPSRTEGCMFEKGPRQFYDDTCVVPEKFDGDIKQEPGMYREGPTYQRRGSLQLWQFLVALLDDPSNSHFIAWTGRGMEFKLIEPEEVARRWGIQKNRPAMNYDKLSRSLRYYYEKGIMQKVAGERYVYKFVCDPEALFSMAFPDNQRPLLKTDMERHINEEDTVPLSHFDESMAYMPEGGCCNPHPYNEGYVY
Procedure, shortened: as §1

GABPA = target: T9, GABPA (Homo sapiens, UniProt Q06546 1-454); conditions: protein: recombinant; tags: N-terminal GST; dsDNA, one strand shown
T9 sequence: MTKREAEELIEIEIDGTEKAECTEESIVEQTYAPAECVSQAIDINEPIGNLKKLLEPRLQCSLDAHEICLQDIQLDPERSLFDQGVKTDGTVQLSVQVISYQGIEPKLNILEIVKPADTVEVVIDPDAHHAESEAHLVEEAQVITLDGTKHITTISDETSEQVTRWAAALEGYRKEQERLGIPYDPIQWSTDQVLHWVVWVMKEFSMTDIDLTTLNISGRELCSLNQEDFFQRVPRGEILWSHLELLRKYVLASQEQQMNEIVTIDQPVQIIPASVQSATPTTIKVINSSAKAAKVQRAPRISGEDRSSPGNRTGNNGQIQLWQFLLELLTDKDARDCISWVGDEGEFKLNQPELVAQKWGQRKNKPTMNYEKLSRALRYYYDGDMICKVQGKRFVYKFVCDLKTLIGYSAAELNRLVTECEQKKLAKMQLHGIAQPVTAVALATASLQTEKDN
Procedure, shortened: as §1

EHF = target: T10, EHF (Homo sapiens, UniProt Q9NZC4 1-300); conditions: protein: recombinant; tags: N-terminal GST; dsDNA, one strand shown
T10 sequence: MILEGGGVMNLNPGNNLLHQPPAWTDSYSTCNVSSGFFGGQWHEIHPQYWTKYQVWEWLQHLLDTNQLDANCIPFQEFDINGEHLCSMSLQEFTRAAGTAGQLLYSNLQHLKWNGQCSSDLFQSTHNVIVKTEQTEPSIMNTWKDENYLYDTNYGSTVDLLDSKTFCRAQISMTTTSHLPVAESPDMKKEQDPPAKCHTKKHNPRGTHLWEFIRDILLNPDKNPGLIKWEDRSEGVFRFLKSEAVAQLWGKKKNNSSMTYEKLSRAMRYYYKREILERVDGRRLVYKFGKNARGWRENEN
Procedure, shortened: as §1

With TTCCAG the binding signal (FLI1) was 1.03 fold enrichment (6-mer frequency, TF over GST control), the binding signal (ELK1) was 1.02 fold enrichment (6-mer frequency, TF over GST control) and the binding signal (ELF1) was 1.02 fold enrichment (6-mer frequency, TF over GST control). The binding signal (SPI1) was 1.05 fold enrichment (6-mer frequency, TF over GST control), the binding signal (SPIB) was 1.1 fold enrichment (6-mer frequency, TF over GST control) and the binding signal (ELK3) was 1.07 fold enrichment (6-mer frequency, TF over GST control). For the same sequence, the binding signal (FEV) was 1.05 fold enrichment (6-mer frequency, TF over GST control), the binding signal (ETV5) was 1.06 fold enrichment (6-mer frequency, TF over GST control) and the binding signal (HSF1) was 3.69 fold enrichment (6-mer frequency, TF over GST control). The binding signal (SPIC) was 1.02 fold enrichment (6-mer frequency, TF over GST control), the binding signal (ELF4) was 1.17 fold enrichment (6-mer frequency, TF over GST control) and the binding signal (ELK4) was 1.15 fold enrichment (6-mer frequency, TF over GST control). For the same sequence, the binding signal (ETV2) was 1.12 fold enrichment (6-mer frequency, TF over GST control), the binding signal (ELF3) was 1.05 fold enrichment (6-mer frequency, TF over GST control) and the binding signal (CRX) was 1.68 fold enrichment (6-mer frequency, TF over GST control). The binding signal (ETV1) was 1.05 fold enrichment (6-mer frequency, TF over GST control).

In the case of CCGAAG, the binding signal (FLI1) is reported as 1.12 fold enrichment (6-mer frequency, TF over GST control), the binding signal (ELK1) is reported as 1.09 fold enrichment (6-mer frequency, TF over GST control) and the binding signal (GABPA) is reported as 1.12 fold enrichment (6-mer frequency, TF over GST control). For the same sequence, the binding signal (ELF1) was 1 fold enrichment (6-mer frequency, TF over GST control), the binding signal (EHF) was 1.03 fold enrichment (6-mer frequency, TF over GST control) and the binding signal (SPIB) was 1.04 fold enrichment (6-mer frequency, TF over GST control). The binding signal (ELK3) was 1.03 fold enrichment (6-mer frequency, TF over GST control), the binding signal (FEV) was 1.04 fold enrichment (6-mer frequency, TF over GST control) and the binding signal (ETV5) was 1.02 fold enrichment (6-mer frequency, TF over GST control). The binding signal (HSF1) was 1.35 fold enrichment (6-mer frequency, TF over GST control), the binding signal (SPIC) was 1.23 fold enrichment (6-mer frequency, TF over GST control) and the binding signal (ELF4) was 1.05 fold enrichment (6-mer frequency, TF over GST control). For the same sequence, the binding signal (ELK4) was 1.2 fold enrichment (6-mer frequency, TF over GST control), the binding signal (ETV2) was 1.31 fold enrichment (6-mer frequency, TF over GST control) and the binding signal (ELF3) was 1.02 fold enrichment (6-mer frequency, TF over GST control). The binding signal (CRX) was 1.11 fold enrichment (6-mer frequency, TF over GST control) and the binding signal (ETV1) was 1.01 fold enrichment (6-mer frequency, TF over GST control).
